Data: PubChem BioAssay (NCI)
Where “and” joins values, the source holds several entries; their conditions need not be identical. Equal entries are not always repeated. Compounds without any hit were thinned out: in the full panel of roughly 79,000, 15% have a hit. Calls of active or inactive are those of the source. Cut-off read from the data, not from the text of the source: active = growth inhibition above about 70%; inactive = the rest.

Columns and labels:
[1] = NCI Yeast Anticancer Drug Screen. Data for the rad50 strain (AID 155);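 note: 0% = growth of vehicle-only cultures of the same strain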; details: S. cerevisiae rad50 strain growth inhibition, hits give high values; at 50.0 µM unless noted
In short: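 Cells are treated with compound, grown, and their growth is then scored against vehicle-only cultures of the same repair-deficient yeast strain.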

[2] = NCI Yeast Anticancer Drug Screen. Data for the mec2-1 strain (AID 157); details: S. cerevisiae mec2-1 strain, hits give high values; at 50.0 µM unless noted
In short: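 Vehicle-treated cultures served as reference for growth inhibition of compound-exposed mec2-1 yeast.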

[3] = NCI Yeast Anticancer Drug Screen. Data for the sgs1 mgt1 strain (AID 161);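 note: 0% = growth of cultures given vehicle only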; details: S. cerevisiae sgs1 mgt1 strain, hits give high values; at 50.0 µM unless noted
In short: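 Mutant yeast exposed to compound; growth scored against vehicle-only wells.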

[4] = NCI Yeast Anticancer Drug Screen. Data for the cln2 rad14 strain (AID 165);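 note: 0% = growth equal to vehicle treated cultures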; details: S. cerevisiae cln2 rad14 strain, hits give high values; at 50.0 µM unless noted
In short: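 Each compound was tested on cln2 rad14 yeast. Inhibition of growth was calculated against vehicle-exposed controls.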

[5] = NCI Yeast Anticancer Drug Screen. Data for the bub3 strain (AID 167); details: S. cerevisiae bub3 mutant strain, hits give high values; at 50.0 µM unless noted
In short: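 Part of a panel of yeast mutants defective in DNA damage repair or cell cycle regulation. Each strain is grown with compound, and inhibition is calculated relative to solvent-treated cultures.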

[6] = NCI Yeast Anticancer Drug Screen. Data for the mlh1 rad18 strain (AID 175); details: S. cerevisiae mlh1 rad18 strain growth inhibition, hits give high values; at 50.0 µM unless noted
In short: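 Vehicle-treated cultures served as the reference for growth inhibition in a yeast strain carrying DNA damage repair alterations exposed to each compound.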

Measured: growth inhibition

Oc1ccc(C(O)CN2CCCC2)cc1O (centres undefined)
inactive: [1] -15.7% | [2] 10.9% | [3] -0.1% | [4] -36.1% | [5] 2.7% | [6] -15.3%

NC1CC(c2ccccc2)NC(c2ccccc2)C1 (centres undefined)
inactive: [1] 10.7% | [2] -2.9% | [3] -4.8% | [4] -8.5% | [5] -14.8% | [6] 16.2%

Nc1ncnc(N)c1NC(=O)c1cccnc1
inactive: [1] 8.7% | [2] -6% | [3] 7.65% | [4] -40% | [5] -2.05% | [6] 5.5%

COc1cc2c(cc1OC)[C@H](c1cc(OC)c3c(c1)OCO3)[C@H]1C(=O)OCC1C2 (some centres undefined)
inactive: [1] 11.4% | [2] -0.1% | [3] 0.2% | [4] 4.85% | [5] 30.6% | [6] 15.4%

CN(C)CC1CCCCCC(CN(C)C)C1=O (centres undefined)
inactive: [1] -17.9% and 38% | [2] 8.3% and 2.75% | [3] -1.85% and 25.9% | [4] 0.45% and -28.4% | [5] -10.4% and -1.65% | [6] 16.8% and 12.9%

N#C/C(=C\c1c[nH]c2ccccc12)C(N)=O
inactive: [1] 13.6% and 2.05% | [2] 5.15% and -7.45% | [3] 7.3% | [4] 18.8% | [5] -7.3% | [6] 22.5% and 5.8%

O=C(OCCCl)c1ccc(Cl)c(Cl)c1
inactive: [1] 5.75% | [2] -20.1% | [3] 7.05% | [4] 9% | [5] 3.75% | [6] -19.9%

NC(=O)C(NCc1ccccc1)c1ccccc1 (centres undefined)
inactive: [1] -2.65% | [2] 4.4% | [3] 1.6% | [4] 12.5% | [5] 2.6% | [6] 2.6%

CCOC(=O)C1C(=O)CC(C)(O)C(C(=O)OCC)C1c1ccc(OC)cc1 (centres undefined)
inactive: [1] -27.4% | [2] 2.55% | [3] 8.65% | [4] -5.95% | [5] -2% | [6] 21.8%

Nc1cccc(S(=O)(=O)NNc2cc(Cl)ccc2Cl)c1
active: [1] 98.7% | [2] 98.6% | [3] 98.8% | [4] 98.8% | [5] 98.3% | [6] 99%

CCN(CC)CCOC(=O)Cc1cccc2c(=O)cc(-c3ccccc3)oc12
inactive: [1] -1.65% | [2] -11.7% | [3] -3.65% | [4] -3.9% | [5] 14.8% | [6] -53%

CSCCC(NC(=O)OCc1ccccc1)C(=O)O (centres undefined)
inactive: [1] -31.4% | [2] -0.6% | [3] 5.05% | [4] -25.2% | [5] -4.5% | [6] -4.45%

CCCCCCCS(=O)c1nc2ccccc2s1 (centres undefined)
inactive: [1] 37.2% | [2] 15.2% | [3] 60.9% | [4] 20.2% | [5] 42.8% | [6] 27.6%

CCCCCCCCCCCC(=O)OC(COCCC(C)C)COCCC(C)C
inactive: [1] -2.9% | [2] -5.05% | [3] -3.15% | [4] -12.1% | [5] -11.9% | [6] 12.1%

Cc1cc(C(=O)O)c(C(=O)O)c(Cl)n1
inactive: [1] -9.15% | [2] -5% | [3] 0.45% | [4] -12.9% | [5] -16.9% | [6] 4.8%

C=CCn1c(=O)c2ccccc2[n+]2c(C)c(C(=O)OCC)sc12
inactive: [1] -26.9% | [2] -16.2% | [3] -2.65% | [4] -14.5% | [5] 2.45% | [6] -19.6%

O=C1OC(=O)C2C(Cl)C(Cl)C12 (centres undefined)
inactive: [1] -5.1% | [2] -7.2% | [3] 2.7% | [4] -37.6% | [5] -15.8% | [6] 3.4%

NC(=O)c1ncc(Cl)cc1Cl
inactive: [1] 21.1% | [2] 2.5% | [3] 14.3% | [4] 5.8% | [5] 0.55% | [6] 25.1%

Cc1cc(=O)n2nc(CCl)sc2n1
inactive: [1] 9.65% | [2] 10.2% | [3] 6.15% | [4] -8% | [5] 11.3% | [6] 10.1%

O=[N+]([O-])c1ccc(/C(=C\c2ccc(-c3ccccc3)o2)S(=O)(=O)c2ccccc2)o1
inactive: [1] 26.2% | [2] -17.5% | [3] -5.1% | [4] 23.6% | [5] -1.2% | [6] 2.25%

O=C1NC(Cc2ccccc2)C(=O)NC1Cc1ccccc1 (centres undefined)
inactive: [1] 2.35% | [2] -6.7% | [3] 7.7% | [4] -22.8% | [5] -4.95% | [6] -1.35%

COC(=O)CCc1ccco1
inactive: [1] 10.6% | [2] -10% | [3] 3.4% | [4] 2.5% | [5] 6.95% | [6] 12.7%

CC(C)N1C(=O)N(Cl)C2C1N(Cl)C(=O)N2Cl (centres undefined)
inactive: [1] 15% | [2] -0.4% | [3] -6.7% | [4] 22.6% | [5] -3.55% | [6] 53.9%

NC(N)=N/N=C(\c1ccc(C(F)(F)F)cc1)c1ccc(Cl)c(Cl)c1
active: [1] 99.5% | [2] 99.5% | [3] 99.7% | [4] 99.2% | [5] 99.3% | [6] 99.7%

CCSc1nnc(Sc2c3ccccc3nc3ccccc23)s1
inactive: [1] 26.9% | [2] 3.15% | [3] -13.1% | [4] 11.4% | [5] 16.8%
active: [6] 76%

CCOC(=O)CSCC(=O)OCC
inactive: [1] 3.6% | [2] -9% | [3] -17.2% | [4] 8.45% | [5] -9.4% | [6] -4.65%

O=S(=O)(O)c1ccc(Nc2ccccc2)cc1
inactive: [1] -1.2% and 5.95% | [2] -38.8% and -24.1% | [3] -11% | [4] -18.3% | [5] 2% | [6] -20.9% and 6.2%

NC(=O)c1ccc(-c2csc(=S)[nH]2)s1
inactive: [1] -1.9% | [2] -9.7% | [3] -15.5% | [4] -13.1% | [5] -19.1% | [6] -5.35%

CN(C)CCCC(=O)O
inactive: [1] -13.3% | [2] -45.4% | [3] -14.1% | [4] 2.8% | [5] -31.9% | [6] -0.35%

CCN(CC)CCN1CC(=O)N2CCCCN2C(=O)C1
inactive: [1] 17.2% | [2] 4.5% | [3] 14.9% | [4] 13.4% | [5] 7.85% | [6] 10.6%

CCOc1ccc(OCC)cc1
inactive: [1] 3.6% | [2] -0.65% | [3] -9.05% | [4] -29.3% | [5] -11.1% | [6] 4.65%

CC(=O)NNS(=O)(=O)c1ccccc1
inactive: [1] 8.1% | [2] 28.6% | [3] 4.15% | [4] -1.15% | [5] -17.9% | [6] 16.8%

COC(=O)C(Br)C(Br)c1cc(OC)c(OC)c(OC)c1 (centres undefined)
inactive: [1] 48.2% | [2] 9.6% | [3] 2.3% | [4] 40% | [5] 10.4% | [6] 14.2%

COc1ccc2c(c1)Cc1cc(NC(C)=O)ccc1-2
inactive: [1] -4.55% | [2] -11.2% | [3] 21.5% | [4] -47.9% | [5] 4.1% | [6] 13.1%

NC(CCn1cnc2c(=O)[nH]cnc21)C(=O)O (centres undefined)
inactive: [1] 4.1% | [2] 10.3% | [3] 6.7% | [4] -31.6% | [5] -12.8% | [6] -11.7%

CNC(=S)NCOCCOC(C)=O
inactive: [1] 6.75% | [2] 22.1% | [3] 15.2% | [4] -26.9% | [5] 0.75% | [6] 3.45%

COC1CC(OC2CCC3(C)C(CCC45CCC(C6=CC(=O)OC6)C(C)(CCC43)C5=O)C2)OC(C)C1O (centres undefined)
inactive: [1] 22.4% | [2] -11.7% | [3] 2.6% | [4] 17.6% | [5] 12.8% | [6] -17.9%

OC(c1ccccc1)(c1ccccc1)C1/C(=C/c2ccccc2)C1Cc1ccccc1 (centres undefined)
inactive: [1] 4.85% | [2] 2.4% | [3] -7.9% | [4] -8.1% | [5] -3.75% | [6] 3%

CC1CC(=O)c2c(ccc3c2C(=O)c2cccc(O)c2C3=O)C1 (centres undefined)
inactive: [1] -3.55% | [2] -0.45% | [3] 40.2% | [4] 24.8% | [5] -1.05% | [6] 52.8%
